Screens as filed in PubChem.
KDM5B inhibitor = inhibitors of human KDM5B histone demethylase; 220,000 tested, 2.6% active; Potency, µM (titrated, usually from 57.7 µM), most hits filed as inhibitors; KDM5B demethylase, FDH-coupled NADH fluorescence (FDH is formaldehyde dehydrogenase); Q9UGL1; active means well fitted inhibition curve with a large enough effect; further: 0% is about no effect; nearly all actives have a fitted effect of over 70% in size
Target sequence (Q9UGL1 whole entry, looked up): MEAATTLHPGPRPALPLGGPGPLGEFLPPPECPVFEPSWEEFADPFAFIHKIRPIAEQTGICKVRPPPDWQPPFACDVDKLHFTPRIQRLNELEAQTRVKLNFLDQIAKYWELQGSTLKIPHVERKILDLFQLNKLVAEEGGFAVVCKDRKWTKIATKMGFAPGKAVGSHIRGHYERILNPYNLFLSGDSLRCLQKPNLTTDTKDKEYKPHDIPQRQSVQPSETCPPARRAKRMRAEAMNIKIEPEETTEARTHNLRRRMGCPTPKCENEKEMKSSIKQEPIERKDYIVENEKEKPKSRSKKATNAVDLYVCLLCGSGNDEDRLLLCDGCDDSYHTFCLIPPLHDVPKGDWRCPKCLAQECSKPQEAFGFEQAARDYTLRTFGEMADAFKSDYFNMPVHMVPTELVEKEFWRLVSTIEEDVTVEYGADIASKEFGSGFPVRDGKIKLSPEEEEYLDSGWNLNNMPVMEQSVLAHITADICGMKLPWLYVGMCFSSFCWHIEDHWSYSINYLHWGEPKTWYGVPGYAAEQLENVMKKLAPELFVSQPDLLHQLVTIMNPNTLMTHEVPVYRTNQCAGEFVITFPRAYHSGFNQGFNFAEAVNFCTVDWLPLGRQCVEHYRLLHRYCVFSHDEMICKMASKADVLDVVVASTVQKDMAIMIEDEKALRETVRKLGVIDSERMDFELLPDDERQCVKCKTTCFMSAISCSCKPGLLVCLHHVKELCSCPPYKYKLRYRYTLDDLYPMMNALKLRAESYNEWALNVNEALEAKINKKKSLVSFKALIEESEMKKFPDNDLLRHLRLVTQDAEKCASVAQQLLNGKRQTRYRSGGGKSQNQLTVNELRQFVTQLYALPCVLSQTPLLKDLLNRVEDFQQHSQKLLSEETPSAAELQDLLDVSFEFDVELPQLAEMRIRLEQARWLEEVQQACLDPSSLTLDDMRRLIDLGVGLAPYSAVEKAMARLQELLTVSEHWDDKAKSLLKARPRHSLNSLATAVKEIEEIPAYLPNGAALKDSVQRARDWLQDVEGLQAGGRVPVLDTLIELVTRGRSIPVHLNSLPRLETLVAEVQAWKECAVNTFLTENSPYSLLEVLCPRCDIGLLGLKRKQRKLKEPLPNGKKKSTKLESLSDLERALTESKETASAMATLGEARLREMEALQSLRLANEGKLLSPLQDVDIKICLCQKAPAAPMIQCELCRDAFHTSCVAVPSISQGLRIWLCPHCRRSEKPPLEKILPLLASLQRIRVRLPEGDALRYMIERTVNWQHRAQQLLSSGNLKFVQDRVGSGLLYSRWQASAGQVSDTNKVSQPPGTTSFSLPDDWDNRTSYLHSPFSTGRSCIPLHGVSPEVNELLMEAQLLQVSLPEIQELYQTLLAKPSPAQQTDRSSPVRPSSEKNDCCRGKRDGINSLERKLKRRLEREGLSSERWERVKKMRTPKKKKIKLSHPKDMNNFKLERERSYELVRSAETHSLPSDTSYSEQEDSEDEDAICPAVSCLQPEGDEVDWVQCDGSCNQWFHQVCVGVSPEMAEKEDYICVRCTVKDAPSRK
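qHTS format, multiple compound concentrations. Buffer 50 mM HEPES pH 7.5/0.01% Tween-20; 200 nM KDM5BΔAP final; 10 min compound preincubation; substrate-mix levels 12.5 µM peptide, 25 µM α-KG, 0.25 mM NAD⁺; 30 min RT; ΔRFU.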
An asterisk follows results filed as active; i = inactive. This is one part of a sample in which hits are shown more often than they occur. Potency means the concentration at half of the fitted maximal effect.

SMILES | KDM5B inhibitor
Cc1cc(C(=O)NCC(C)C)c2c(C3CCCN3)noc2n1 (stereo not given) | i
CCCCN(Cc1cccnc1)C(=O)c1cnc(-c2ccc(C)cc2)[nH]c1=O | i
O=C(Nc1ccccc1)Nc1ccc(=O)n2c1[C@@H]1C[C@@H](CN(C(=O)COc3ccccc3)C1)C2 | i
Cc1ccc(C(C)C)c(OC(=O)c2ccc(-c3ccccc3)cc2)c1 | i
CCn1nc(C)cc1C(=O)NCc1cccnc1Oc1ccccc1C | i
COc1ccc(/C=C/C(=O)NC(=S)N2CCN(c3ccccn3)CC2)cc1 | i
CCC(=O)N1CCC2(CC1)CC(N1CCN(c3ccccn3)CC1)CCO2 (stereo not given) | i
CCOC(=O)C(C(C)=O)C(c1ccccc1)C(C(C)=O)C(=O)OCC (stereo not given) | i
COCCCNc1nc2c(S(=O)(=O)c3ccccc3)nnn2c2ccccc12 | 79µM*
CC1(C)C2CCC1(C)C(NC(=O)c1ccccc1)C2 (stereo not given) | i
Cc1nnc(-c2cc(Nc3cccc(N(C)C)c3)ccn2)n1Cc1ccccc1 | 32µM*
Cc1c(C(=O)N(C)C)sc2c1c(=O)n(-c1ccccc1C(F)(F)F)c(=O)n2Cc1cccc(F)c1 | i
COCc1cccc(C(=O)NC(C)c2ccc(F)c(F)c2)c1 (stereo not given) | i
O=C1CN(C(=O)Cn2cnc3c(Cl)cc(Cl)cc3c2=O)c2ccccc2N1 | i
Cc1ccc(C)c(NC(=O)Cn2c(-c3ccccc3)nc(C)cc2=O)c1 | i
Fc1ccc(Cc2noc(-c3ccc(NCCCn4ccnc4)nc3)n2)cc1 | i
COC(=O)c1sc(N2C(=O)C(=O)/C(=C(/O)c3ccc(C)c(F)c3)C2c2ccccc2F)nc1C (stereo not given) | i
C[S+](=O)([O-])N1CCC(Cn2ccc3c(N4CCOCC4)nc(-c4ccc(CO)cc4)cc32)CC1 | i
Cc1cc(=O)n(CC(=O)Nc2cc(Cl)ccc2C)c(N2CCOCC2)n1 | i
CCc1ccc(-n2nc(CO)c(C(=O)NCc3ccc4c(c3)OCO4)n2)cc1 | i
O=C([C@@H]1C[C@H](Oc2cccnc2)CN1C(=O)c1ccsc1)N1CCOCC1 | i
CCCNC(=O)N1CCN2C(=O)c3cc(-c4cccc(C(F)(F)F)c4)ccc3NC(=O)[C@@H]2C1 | 32µM*
CN(C)C[C@@H]1CN(Cc2ccccn2)C[C@H]1NC(=O)c1ccc(Cl)s1 | i
O=C(c1cc(C2CC2)[nH]n1)N1CC(F)(F)C[C@H]1c1nc(C2CC2)no1 | i
COC1CCC(C(=O)N2CCCn3nc(C)c(-c4ccccc4Oc4ccccc4)c32)CC1 (stereo not given) | i
SMILES | KDM5B inhibitor
O=C(O)CCC(=O)N[C@H]1CCN2C(=O)c3ccc(Cl)cc3NC(=O)[C@H]12 | i
COc1cccc(CN2Cc3nc(OCc4ccc(F)cc4)ccc3OCC2=O)c1 | i
NC(=NCc1ccccc1)NCc1ccc(F)cc1 | i
O=C1CC2(CCN(Cc3ccccc3)CC2)Oc2ccccc21 | 35µM*
O=C(CN1CCC(c2nc3ccccc3s2)CC1)C12CC3CC(CC(C3)C1)C2 | i
CCCCSc1nc2c(c(=O)n(C)c(=O)n2C)n1Cc1ccc(Cl)cc1 | i
Fc1ccc(-c2nnc(CCl)o2)cc1 | i
O=C(COc1ccccc1)N1CC2CC(C1)[C@H]1CCCC(=O)N1C2 (stereo not given in full) | i
O=C(/C(Br)=C/Nc1ccc(Cl)c(Cl)c1)C(F)(F)F | i
Cc1nc(CN2Cc3nc(-c4ccc(Cl)cc4)ccc3OCC2=O)cs1 | i
C#CCNC(=O)c1nc(-c2cccnc2)c2cnccn12 | i
Cn1ccc(NC(=O)c2ccc(-c3ncc4cnc(-c5ccccc5)cn34)cc2)n1 | 7.9µM*
COc1ccc(-c2nsc3c2NC(=O)CC3c2cc(OC)c3c(c2OC)OCO3)cc1 (stereo not given) | i
Cn1ccc2c(C(=O)NCc3cnccn3)nc(-c3cccc(N4CCOCC4)c3)cc21 | i
O=S(=O)(/C(=C/c1cccs1)c1nc2ccccc2[nH]1)c1ccccc1 | i
Cc1cc(C(=O)N2CCc3c(nc[nH]c3=O)C2)c2cc(Cl)ccc2n1 | i
COc1ccc2oc(=O)c(C(=O)Nc3ccccc3Cl)cc2c1 | i
CC(c1ccc(F)cc1)N(C)Cc1nc2sccn2c1Br (stereo not given) | i
CCOc1c(Cl)cc(/C=C/C(=O)c2ccc(OC(F)F)cc2)cc1OC | i
CC(C)(C)NC(=O)c1cccc(NC(=O)c2ccc(Cl)cc2Cl)c1 | i
Cc1onc(-c2ccccc2Cl)c1-c1nc(-c2ccc(Br)cc2)no1 | i
COC(=O)CNC(=O)c1nc(-c2ccccc2)c2ccccn12 | i
COCc1nc2nc(-c3ccccc3)c(-c3ccc(OC)nc3)cc2n1C | 35µM*
CSc1ccc(-c2ccc3c(c2)C(=O)N2CCN(C(=O)C4CCCCC4)C[C@@H]2C(=O)N3)cc1 | 28µM*
O=C(NCc1ccc(Cl)nc1)c1cnn2c1CN(C(=O)OCc1ccccc1)CC2 | i
SMILES | KDM5B inhibitor
CCCCn1c(=O)[nH]c(=O)c2c1nc(CCC(=O)NC1CCN(CC)CC1)n2CC(C)C | i
O=C(c1cc2c(s1)CN(C1CCCC1)C2)N1CCCN(c2ncccn2)CC1 | 6.3µM*
CN(C)Cc1nnc(C2CC(NC(=O)c3cnc4ccccc4n3)C2)n1C (stereo not given) | i
COc1ccc(CN2CCC[C@H]2c2nc(-c3ccnc(N4CCOCC4)c3)no2)cc1 | 32µM*
c1cncc(-c2nc(NCc3ccncc3)c3ccccc3n2)c1 | i
CN(C)CCCNCc1cccs1 | i
CCCC1CCC(=NNC(=S)NCc2ccccc2)CC1 (stereo not given) | i
Cc1ccnc(NC(=O)CCc2ncc(-c3ccccc3)o2)c1 | i
CCc1ccc(N2CC(c3noc(-c4cc(F)cc(F)c4)n3)CC2=O)cc1 (stereo not given) | i
O=C(c1nc(-c2cc(Cl)cc(Cl)c2)c2ccccn12)N1CCOCC1 | 28µM*
C/C(=C\c1ccccc1)C(=O)NC1CCCC1 | i
N#Cc1ccc(-c2c(-c3ccccc3)ncn2CCNc2cccnc2)cc1 | 28µM*
COc1cccc(C(=O)NCc2ccccc2)c1 | i
COc1ccc(NC(=O)c2cc3c(N(C)Cc4ccccc4)nc(C)cn3n2)cc1OC | 32µM*
COc1ccc(CC(=O)N[C@@H]2CN(c3ccccn3)C[C@H]2CN(C)C)cc1 | 28µM*
COC(=O)CNC(=O)c1cc(Br)cn2ccnc12 | 32µM*
COC(=O)CNC(=O)N1Cc2c(C)nn(-c3ccccc3)c2-n2cccc2C1c1cccc(C)c1 (stereo not given) | i
CCOc1ccc(C(N)=S)cc1 | i
COC(=O)CNC(=O)c1ccc(C)cc1C | i
